# Reference: PubChem BioAssay
# Activity calls are given as the source filed them. Unless noted, the rule behind the calls is not given here.
# Columns and labels:
# [1] = test system: XIP peptide (Xip251-270) binding; test: small-molecule binders of XIP peptide, primary screen, biochemical, small-molecule microarray, fluorescence 635/667 nm, 0.1 µg/mL protein (AID 1182); details: fluorescent protein binding, 635 nm, higher = more signal, called active from +8 up or from −8 down
# [2] = test system: XIP peptide (Xip251-270); test: small-molecule binders of XIP peptide, primary screen, biochemical, small-molecule microarray, fluorescence 635/667 nm, 0.5 µg/mL protein (AID 1183); details: small-molecule microarray binding, fluorescence 635 nm; higher = more signal
# [3] = Plasmodium falciparum growth inhibition, primary screen, strain 3D7, DAPI fluorescence, 100 nL (AID 1184);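 note: parasites grown inside human red blood cells in medium with human serum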; details: P. falciparum 3D7 growth, 3 d, higher = more signal
# [4] = biological target: Homeobox protein Hox-A13 (Mus musculus) (UniProt Q62424); test: inhibitors of HoxA13-DNA binding, primary screen, biochemical, fluorescence polarization, labeled oligonucleotide (AID 1185); details: 15 min, higher = more signal, called active from +8 up or from −8 down
# [5] = inhibitors of hydroxyurea-induced Chk1 phosphorylation, primary screen, imaging, HeLa, phospho-Chk1 antibody, percent positive cells (AID 1186); details: hydroxyurea-induced phospho-Chk1 immunofluorescence imaging, higher = more signal
# [6] = inhibitors of hydroxyurea-induced Chk1 phosphorylation, primary screen, imaging, HeLa, phospho-Chk1 nuclear intensity (AID 1187); details: hydroxyurea-induced phospho-Chk1 immunofluorescence imaging, higher = more signal
# Homeobox protein Hox-A13 (Mus musculus), sequence (Q62424 whole entry, looked up): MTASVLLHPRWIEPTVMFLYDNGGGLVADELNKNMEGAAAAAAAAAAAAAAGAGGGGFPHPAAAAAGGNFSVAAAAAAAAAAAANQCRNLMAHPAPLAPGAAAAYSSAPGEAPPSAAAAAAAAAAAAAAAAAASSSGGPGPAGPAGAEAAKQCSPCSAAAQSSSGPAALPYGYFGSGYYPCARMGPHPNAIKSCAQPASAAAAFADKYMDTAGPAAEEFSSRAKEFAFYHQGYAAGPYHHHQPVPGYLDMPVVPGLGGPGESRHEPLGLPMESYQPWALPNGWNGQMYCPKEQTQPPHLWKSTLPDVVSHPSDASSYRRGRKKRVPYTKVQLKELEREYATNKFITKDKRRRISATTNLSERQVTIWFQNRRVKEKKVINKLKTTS
SMILES,composite z-score [1],composite z-score [2],z-score [3],z-score [4],z-score [5],z-score [6]
COCCOC(=O)N1C(=O)[C@@]2(c3cc(C#CC4(O)CCCCCC4)ccc31)[C@H](c1ccccc1OCCO)N1[C@H](c3ccccc3)[C@H](c3ccccc3)OC(=O)[C@H]1[C@@H]2C(=O)N1CCc2cc(OC)c(OC)cc2C1,0.164 (inactive),0.741,-1.89,-0.494 (inactive),-0.149 (inactive),0.27 (inactive)
O=C1O[C@@H](c2ccccc2)[C@@H](c2ccccc2)N2[C@@H](c3ccc(OCCO)cc3)[C@]3(C(=O)Nc4ccc(C#CC5=CCCCC5)cc43)[C@@H](C(=O)N3CCCCCCC3)[C@H]12,1.43 (inactive),0.679,-2.22,-15.4 (active),0.201 (inactive),0.474 (inactive)
CC(=O)NCCCC[C@@H]1NC(=O)[C@H]2C[C@@H](C(=O)O)[C@@H](c3ccc(O)cc3)N2C1=O,1.01 (inactive),0.764,-1.71,4.77 (inactive),0.402 (inactive),0.207 (inactive)
C#CCN1[C@H](/C=C/C2CC2)[C@H](Cc2ccccc2)OC(=O)[C@@H]1Cc1ccccc1,1.42 (inactive),0.513,-0.568,-0.837 (inactive),-0.315 (inactive),-0.418 (inactive)
CCOC(=O)C[C@H]1[C@H](OC(=O)c2ccc(C(=O)c3ccccc3)cc2)[C@@H](NC(=O)c2ccccc2)c2cc(OCCCO)ccc2N1C(=O)c1ccccc1,-0.492 (inactive),0.59,-0.263,-1.19 (inactive),0.743 (inactive),0.943 (inactive)
C=CCN1C(=O)[C@]2(Cc3ccccc3)N=C(c3ccc(OCCCO)cc3)O[C@@H]2c2ccccc21,0.7 (inactive),0.812,-2.1,-1.6 (inactive),-0.535 (inactive),-0.461 (inactive)
C#CCN(C/C=C/c1ccccc1)[C@H](CO)c1ccccc1,-0.333 (inactive),-0.384,-0.213,-6.53 (inactive),-0.209 (inactive),-0.753 (inactive)
COC(=O)C(CC#Cc1ccc2c(c1)[C@]1(C(=O)N2)[C@H](c2ccccc2OCCO)N2[C@H](c3ccccc3)[C@H](c3ccccc3)OC(=O)[C@H]2[C@@H]1C(N)=O)C(=O)OC,0.945 (inactive),0.787,-2.24,-2.21 (inactive),0.202 (inactive),0.555 (inactive)
COC(=O)[C@@]1(Cc2ccccc2)[C@H]2c3cc(C(=O)N4CCCC4)n(Cc4ccc(O)c(OC)c4)c3C[C@H]2CN1C(=O)c1ccccc1,0.469 (inactive),-0.333,-1.32,-4.6 (inactive),1.13 (inactive),0.678 (inactive)
C=CCC(OC(C)=O)[C@@H]1[C@@H](N(Cc2ccc(-c3cccc(C(F)(F)F)c3)o2)C(=O)Cc2ccc(OC)cc2)c2cc(OCCCO)ccc2N1C(=O)c1ccc2ccccc2c1 (some centres undefined),0.397 (inactive),0.0642,-2.16,-2.43 (inactive),0.171 (inactive),0.284 (inactive)
CCCCN1CC=CC23O[C@@H]4/C=C\CCCOC(=O)C4[C@H]2C(=O)N(CCCCCO)[C@@H]3C1=O (some centres undefined),-0.359 (inactive),0.41,1.34,-4.13 (inactive),1.19 (inactive),0.831 (inactive)
OCC1C=C(/C=C/c2ccccc2)CN1Cc1ccccc1Br (centres undefined),1.74 (inactive),0.698,-0.982,-2.19 (inactive),-0.449 (inactive),-0.283 (inactive)
O=C(NC1CC1)[C@@H]1c2ccccc2C(=O)N(Cc2cc(F)cc(C(F)(F)F)c2)[C@H]1c1ccc(CO)cc1,-0.414 (inactive),0.716,-0.247,-3.5 (inactive),0.135 (inactive),-0.0928 (inactive)
COc1cc(CO)cc(I)c1O[C@H]1C=C(C(=O)NCCO)C[C@@H](N(C(=O)c2cc3ccccc3oc2=O)C2CCCCCC2)[C@@H]1O,-0.207 (inactive),0.466,-1.8,-7.6 (inactive),0.21 (inactive),0.722 (inactive)
COC(=O)[C@H](Cc1ccccc1)N[C@H](/C=C/C1CC1)[C@@H](O)Cc1ccccc1,-0.126 (inactive),0.34,-0.873,-5.24 (inactive),-0.748 (inactive),-0.39 (inactive)
O=C1OCCC=C[C@H]2OC34C=CCN(Cn5nnc6ccccc65)C(=O)[C@H]3N(CCO)C(=O)[C@@H]4C12 (some centres undefined),-0.681 (inactive),-0.552,-0.288,-2.78 (inactive),-0.943 (inactive),-1.01 (inactive)
O=C1O[C@@H](c2ccccc2)[C@@H](c2ccccc2)N2[C@@H](c3ccccc3OCCO)[C@]3(C(=O)Nc4ccc(C#CC5(O)CCCCCC5)cc43)[C@@H](C(=O)N3CCN(c4ncccn4)CC3)[C@H]12,-0.0661 (inactive),0.661,-2.17,-1.01 (inactive),-0.0019 (inactive),0.451 (inactive)

SMILES,composite z-score [1],composite z-score [2],z-score [3],z-score [4],z-score [5],z-score [6]
C=CC1c2cc(O)c(OC)cc2CCN1Cc1cccc(OC(F)(F)F)c1 (centres undefined),1.81 (inactive),0.918,-1.8,-4.91 (inactive),0.08 (inactive),0.362 (inactive)
COCCCNC(=O)[C@@]1(CCS(=O)(=O)c2ccccc2)N=C(c2ccc(OCCCO)cc2)O[C@H]1c1ccccc1N=[N+]=[N-],1.26 (inactive),0.839,-2.72,-3.94 (inactive),-0.662 (inactive),-0.624 (inactive)
CO[C@H]1O[C@H](CO)[C@@H](OC(=O)Nc2ccc(Br)cc2)[C@@H]2OC(=O)[C@H](Cc3cccc(Br)c3)C/C=C/C[C@@H](Cc3cccc(Br)c3)C(=O)O[C@@H]12,0.406 (inactive),0.467,-1.55,1.51 (inactive),-0.423 (inactive),-0.471 (inactive)
O=C1N(CCS(=O)(=O)c2ccccc2)c2ccccc2[C@@H]2OC(c3ccc(OCCCO)cc3)=N[C@]12Cc1ccccc1,0.395 (inactive),0.639,-2.17,-1.41 (inactive),-0.522 (inactive),-0.825 (inactive)
CCOC(=O)C1=CC[C@@H](c2ccc(C(F)(F)F)cc2)N(S(=O)(=O)c2ccc(C)cc2)[C@H]1c1ccccc1,0.544 (inactive),0.762,-2.02,0.759 (inactive),0.0487 (inactive),-0.516 (inactive)
COc1ccc(C#Cc2ccc3c(c2)[C@]2(C(=O)N3)[C@H](c3ccc(O)cc3)N3[C@H](c4ccccc4)[C@H](c4ccccc4)OC(=O)[C@H]3[C@@H]2C(=O)N2CCc3cc(OC)c(OC)cc3C2)cc1,0.409 (inactive),0.465,-2,-1.17 (inactive),-0.0377 (inactive),-0.187 (inactive)
COC(=O)[C@@]1(Cc2ccc(OC)cc2)[C@H]2c3cc(C(=O)N4CCCC4)n(CCCNc4ncc(C(F)(F)F)cc4Cl)c3C[C@H]2CN1C(=O)c1ccccc1,-0.546 (inactive),0.736,-1.41,-4.1 (inactive),0.259 (inactive),-0.101 (inactive)
O=C1NC(=O)C2C1C=CC(C(O)c1ccc(I)cc1)N2Nc1ccccn1 (centres undefined),0.932 (inactive),0.457,1.04,-1.85 (inactive),0.955 (inactive),0.534 (inactive)
COc1ccc([C@H]2C[C@H]3C(Br)=C[C@@]2(CO)C(=O)[C@]32CO2)cc1,-0.358 (inactive),-0.311,0.951,-1.05 (inactive),-0.0281 (inactive),0.202 (inactive)
C[C@H]1C2[C@H](Cc3ccccc3)NC(=O)[C@]23C(=O)NCC(=O)N2CCC[C@H]2C(=O)NC/C=C/CCC/C=C/C3[C@@H]2O[C@]12C (some centres undefined),-0.416 (inactive),-0.56,-1.48,-3.96 (inactive),0.0614 (inactive),0.0823 (inactive)
CC(C)CNC(=O)[C@@]1(Cc2ccccc2I)c2ccccc2C(=O)N(Cc2ccccc2C(F)(F)F)[C@H]1c1ccc(CO)cc1,1.43 (inactive),0.875,-0.538,-1.78 (inactive),0.172 (inactive),0.345 (inactive)
CCCNC(=O)[C@@H]1c2ccccc2C(=O)N(Cc2ccccc2OC)[C@H]1c1ccc(CO)cc1,0.273 (inactive),0.85,-1.54,-3.2 (inactive),-0.175 (inactive),-0.0848 (inactive)
CC(c1ccccc1)C(O)C1C=CC2C(=O)N(c3ccccc3)C(=O)C2N1Nc1ccccc1 (centres undefined),1.06 (inactive),0.807,-0.417,-2.4 (inactive),0.2 (inactive),0.175 (inactive)
COCCOC(=O)N1C(=O)[C@@]2(c3ccccc31)[C@H](c1ccc(OCCO)cc1)N1[C@H](c3ccccc3)[C@H](c3ccccc3)OC(=O)[C@H]1[C@@H]2C(=O)N1CCc2cc(OC)c(OC)cc2C1,0.933 (inactive),0.919,-2.15,2.01 (inactive),0.147 (inactive),0.0081 (inactive)
COc1ccc(CCNC(=O)[C@@]2(c3ccc([N+](=O)[O-])cc3)CC(=O)N(CC34CC5CC(CC(C5)C3)C4)[C@@H]2c2ccc(CO)cc2I)cc1,0.417 (inactive),0.723,-1.46,-0.814 (inactive),-0.155 (inactive),0.022 (inactive)
COCCOC(=O)N1C(=O)[C@@]2(c3cc(C#CC4=CCCCC4)ccc31)[C@H](c1ccc(OCCO)cc1)N1[C@H](c3ccccc3)[C@H](c3ccccc3)OC(=O)[C@H]1[C@@H]2C(=O)N1CCc2cc(OC)c(OC)cc2C1,0.411 (inactive),0.64,-2.06,3.66 (inactive),-0.0561 (inactive),-0.0158 (inactive)
COc1cc2c(cc1OC)CN(C(=O)[C@H]1[C@@H]3C(=O)O[C@@H](c4ccccc4)[C@@H](c4ccccc4)N3[C@@H](c3ccccc3OCCO)[C@]13C(=O)Nc1ccc(C#CCCO)cc13)CC2,0.138 (inactive),0.438,-2.16,1.23 (inactive),0.211 (inactive),0.0914 (inactive)
